Hit rate of the full screen: of about 3,300 compounds, about 280 (8.5%) were called active. Shown is part of a subset that was picked to be rich in actives. Unmarked numbers belong to inactive results.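 How the source made its calls: active means mean growth inhibition over the two runs of 50% or more; inactive means mean growth inhibition under 50%.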
Test: A549 NSCLC cell proliferation inhibitors – ATP luminescence, human non-small cell lung line, primary screen (AID 371);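 further: compound exposure lasted 72 h before the ATP read; 0% = untreated cell signal and 100% = no luminescence left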
Conditions: at 10 µM, stronger effect = higher value
For c1cc2c(cc1C1=Nn3c(nnc3C3CCCCC3)SC1)OCO2, the growth inhibition was 50.2% (active). Compound Cc1ccc(-n2ncc3c(NCCCOC(C)C)ncnc32)c(C)c1 has a growth inhibition of 21.4%. COC(=O)/C=c1/s/c(=C(/C#N)C(=O)N2CCCCC2)n(-c2ccccc2)c1=O showed a growth inhibition of -4.39%. Work on C=CCn1c(=O)c(C(=O)NCCN(CC)CC)c(O)c2ccccc21 yielded a growth inhibition of 13.9%. Work on c1ccc2c(c1)[nH]c1c(N3CCN(C4CCCCC4)CC3)ncnc12 yielded a growth inhibition of 37.9%. In the case of CC(=O)/C(C#N)=C1\NC(=O)C(Cc2ccccc2Cl)S1 (stereo unspecified), the growth inhibition is reported as 61.9% (active). With CCCC(=O)Nc1nn(CCC)c2nc3ccccc3cc12 the growth inhibition was -8.01%. O=C1CC(NCc2ccc3c(c2)OCO3)C(=O)N1Cc1ccc2c(c1)OCO2 (stereo unspecified) gave a growth inhibition of 0.14%. Compound Clc1ccc(-c2nnc3sc(Cc4cccs4)nn23)cc1 has a growth inhibition of 15%. In the case of COc1ccc2c(c1OC)C(=O)N1c3ccccc3C(=O)N(c3ccccc3)C21 (stereo unspecified), the growth inhibition is reported as 36.5%. CCSC1=C(C#N)C(c2cccs2)C(C(=O)OC)=C(C)N1 (stereo unspecified) gave a growth inhibition of 30.4%. Work on O=c1c(C=NCCCn2ccnc2)c(-c2ccccc2)[nH]n1-c1nc2ccccc2s1 yielded a growth inhibition of 17%. In the case of c1coc(CNc2ncnc3ccccc23)c1, the growth inhibition is reported as 23.6%. Compound COc1ccc(OC)c(C2/C(=C(\O)c3ccc4c(c3)OCCO4)C(=O)C(=O)N2CCCN(C)C)c1 (stereo unspecified) has a growth inhibition of 7.35%. COc1cc(C2C(C(C)=O)=C(O)C(=O)N2c2ccc(Br)cn2)ccc1O (stereo unspecified) gave a growth inhibition of 3.52%. With O=c1[nH]c(=O)n([C@H]2C[C@H](O)[C@@H](CO)O2)cc1F the growth inhibition was 71% (active). CSc1nc2sc3c(c2c2nnnn12)CC(C)(C)OC3 gave a growth inhibition of 9.43%. For CCOC(=O)c1ccc(N=Cc2nc(-c3ccccc3)oc2OC(C)=O)cc1, the growth inhibition was 55.3% (active). Compound O=S1CCCSC1c1cccnc1 (stereo unspecified) has a growth inhibition of -0.58%. CC(C)NCC(O)COc1ccc(CCOCC2CC2)cc1 (stereo unspecified) gave a growth inhibition of -0.79%. O=C(Nc1cccnc1)c1cccnc1 showed a growth inhibition of -4.29%. With CCOC(=O)C1/C(=N\O)CC(C)(O)C(C(=O)OCC)C1c1ccc(N(C)C)cc1 (stereo unspecified) the growth inhibition was 7.47%. COCCCN1C(=O)C(O)=C(C(=O)c2ccco2)C1c1ccc(Br)cc1 (stereo unspecified) showed a growth inhibition of 2.73%. In the case of Cc1ccc(S(=O)(=O)c2cc3c(=O)n4cccc(C)c4nc3n(CC3CCCO3)c2=N)cc1 (stereo unspecified), the growth inhibition is reported as 7.96%. With COC(=O)Nc1nc2ccc(C(=O)c3ccccc3)cc2[nH]1 the growth inhibition was 55.8% (active). With CC1CCc2cc(F)cc3c(O)c(C(=O)Nc4cnccn4)c(=O)n1c23 (stereo unspecified) the growth inhibition was 26.4%. Compound Cc1ccc(N(CC(=O)O)C2SC(=O)NC2=O)cc1 (stereo unspecified) has a growth inhibition of -7.76%. With Cc1ccc(C(=O)C2=C(O)C(=O)N(c3ncccn3)C2c2ccc(Cl)cc2)o1 (stereo unspecified) the growth inhibition was -6.83%. In the case of CCC(C)n1ncn(-c2ccc(N3CCN(c4ccc(OCC5COC(Cn6cncn6)(c6ccc(Cl)cc6Cl)O5)cc4)CC3)cc2)c1=O (stereo unspecified), the growth inhibition is reported as 50.3% (active). Work on CCOC(=O)COc1nc(N(C)C)nc(N(C)C)n1 yielded a growth inhibition of -5.85%. In the case of O=C(c1ccc(=O)oc1)N1CCN(C(c2ccccc2)c2ccccc2)CC1, the growth inhibition is reported as 41.2%. CCCC(C)n1[nH]c(=O)cc1N (stereo unspecified) showed a growth inhibition of -3.66%. Work on CCN(CC)CCN1C(=O)C(=O)/C(=C(/O)c2ccc(OC)cc2)C1c1ccco1 (stereo unspecified) yielded a growth inhibition of 2.24%. CC(=O)Nn1cnc2c(c1=O)C1(CCCC1)Cc1ccccc1-2 showed a growth inhibition of 16.8%. For CC(NCCC(c1ccccc1)c1ccccc1)c1ccccc1 (stereo unspecified), the growth inhibition was 90.6% (active). In the case of CC1(C)Cc2c(sc3ncn4nnnc4c23)CO1, the growth inhibition is reported as 0.79%. In the case of O=C1CC(NCc2ccncc2)C(=O)N1c1ccc(Cl)cc1 (stereo unspecified), the growth inhibition is reported as -4.36%. With Cc1nn(C)cc1/C=N/n1nnnc1N the growth inhibition was 3.1%. With Cc1cc(C)n2c3c(c(C#N)c2n1)CC(C)(C)OC3 the growth inhibition was 5.01%. With c1ccc2c(NCC3CCCO3)nc(-c3ccncc3)nc2c1 (stereo unspecified) the growth inhibition was 13.1%. For COc1cc2nc(N3CCN(C(=O)c4ccco4)CC3)nc(N)c2cc1OC, the growth inhibition was 82.5% (active). With COc1ccc(C2N3CC4(C)CN2CC(C)(C3)C4O)cc1OC (stereo unspecified) the growth inhibition was 0.13%. For CCOC(=O)C1=C(N)N2C(=O)CSC2=C(C(=O)OC)C1, the growth inhibition was -0.01%. Compound COc1cccc(OC)c1C(=O)Nc1nc2ccc(S(C)(=O)=O)cc2s1 has a growth inhibition of 11.2%. Work on CCCOc1ccc(C(C)=O)cc1CSCCC#N yielded a growth inhibition of 8.19%. With O=C(C1=C(O)C(=O)N(CCN2CCOCC2)C1c1cccnc1)c1cc2ccccc2o1 (stereo unspecified) the growth inhibition was 3.18%. With Cn1c(NCc2ccccc2)nc2c1c(=O)n(Cc1ccc(Br)cc1)c(=O)n2C the growth inhibition was 72.5% (active). With CCOC(=O)CCCCC(=O)NC(CO)C(=O)NC (stereo unspecified) the growth inhibition was -2.55%. For CCCCCSc1nc(C)c(CC(=O)O)c(=O)[nH]1, the growth inhibition was -2.49%. In the case of Cc1cc(=O)oc(C)c1C(=O)NCC(C)NC(=O)c1c(C)cc(=O)oc1C (stereo unspecified), the growth inhibition is reported as 0.25%. Compound CCOc1ccc(C2C(C#N)=C(N)Oc3cc(C)n(CCN4CCOCC4)c(=O)c32)cc1OCC (stereo unspecified) has a growth inhibition of 1.16%. Work on CSC(=Nc1ccccc1)C1=C(O)COC1=O yielded a growth inhibition of 3.6%. With CCN(CC)c1ncc(C)c(=O)[nH]1 the growth inhibition was -0.05%. In the case of Clc1ccc2nc(N3CCNCC3)nc(-c3ccccc3)c2c1, the growth inhibition is reported as 92.3% (active). With CCCc1cc(C(=O)Cc2ccc(F)cc2)c(O)cc1O the growth inhibition was 89.5% (active). Compound CCOC(=O)CSC1=C(C#N)C(=O)NC2(CCCCC2)S1 has a growth inhibition of -4.21%. Work on COc1ccc(CC(=O)OCN2C(=O)c3ccccc3C2=O)cc1 yielded a growth inhibition of 2.96%. With Cc1c(C(=O)O)c(=S)sn1CCOc1ccccc1 the growth inhibition was 3.85%. With COCCCNc1nc2c(c(=O)[nH]c(=O)n2C)n1CC(O)COc1ccccc1 (stereo unspecified) the growth inhibition was 13.7%. Cc1cccc(N2CN=c3s/c(=C\c4ccncc4)c(=O)n3C2)c1 gave a growth inhibition of 5.71%. For Cc1nc2sccn2c(=O)c1CCN1CCC(=C(c2ccccc2)c2ccc(F)cc2)CC1, the growth inhibition was 88.3% (active). With Cc1cc(C)c2c(N)c(C(=O)c3ccccc3)oc2n1 the growth inhibition was 19.9%. Work on CCO/C(C)=N/n1c2nc3ccccc3nc2c2c(=O)n(CC(C)C)c(C)nc21 yielded a growth inhibition of 3.19%. With CCc1ccc(NC(=O)CSC2=C(C#N)C(c3ccc4c(c3)OCO4)CC(=O)N2)cc1 (stereo unspecified) the growth inhibition was 8.25%. With N#Cc1ccc(-c2ccc(OCC(O)Cn3nnc4ccccc43)cc2)cc1 (stereo unspecified) the growth inhibition was 57.7% (active). CCOC(=O)CC(=O)CSc1nc(N)c(C#N)c(-c2ccc(Cl)cc2)c1C#N gave a growth inhibition of 5.46%. In the case of Cn1c(=O)c2c(nc(NCc3ccc4c(c3)OCO4)n2Cc2ccccc2)n(C)c1=O, the growth inhibition is reported as 67.4% (active). Work on COc1ccccc1NC(=O)C1=C(C)NC(SCC(=O)c2ccc(C)cc2)=C(C#N)C1c1ccco1 (stereo unspecified) yielded a growth inhibition of 18.3%. For CC(O)(C#CCN1CCOCC1)c1ccccc1 (stereo unspecified), the growth inhibition was 2.79%. Cc1cn([C@H]2C[C@H](N=[N+]=[N-])[C@@H](CO)O2)c(=O)[nH]c1=O showed a growth inhibition of 7.02%. For COc1ccccc1-n1c(N)c(C(=O)NCC2CCCO2)c2nc3ccccc3nc21 (stereo unspecified), the growth inhibition was 52.9% (active). COc1ccc2c(c1)nc(N)n2Cc1ccccc1 gave a growth inhibition of 21.8%. CC1(C)Cc2c(C#N)c(N3CCOCC3)nc(-c3ccccc3)c2CO1 showed a growth inhibition of 13.6%. Work on CC12CN3CC(=O)N4CC5(C)CN(CC(C)(C4)C5=O)C(=O)CN(C1)CC(C)(C3)C2=O yielded a growth inhibition of 1.18%. In the case of COc1ccc(C(=O)N/C(N)=N/c2nc3ccccc3o2)cc1, the growth inhibition is reported as 28.8%. With CCCOC(=O)CSC1=C(C#N)C(c2ccc3c(c2)OCO3)CC(=O)N1 (stereo unspecified) the growth inhibition was 50.4% (active). For CCCCOc1ccc(CN(C)c2ncnc(N)n2)cc1, the growth inhibition was 51.9% (active). COCCCNc1nc2c(c(=O)n(C)c(=O)n2C)n1Cc1cccc(OC)c1 gave a growth inhibition of 33.1%. CCN(CC)CCNC(=O)c1cc(S(C)(=O)=O)ccc1OC gave a growth inhibition of -4.61%. For Cc1ccc2[nH]c3c(c2c1)CN(C(=O)CN1CCCc2ccccc21)CC3, the growth inhibition was 69% (active). With N#Cc1nc(COc2ccc(Br)cc2)oc1NCCN1CCOCC1 the growth inhibition was 13.4%. In the case of C[C@]12CC[C@@H]3c4ccc(OC(=O)c5ccccc5)cc4CC[C@H]3[C@@H]1CC[C@@H]2O, the growth inhibition is reported as 73.8% (active). Work on Cc1nc(-c2c(-c3ccc(O)cc3O)noc2C(F)(F)F)cs1 yielded a growth inhibition of 41.5%. Compound OCCNC1=NCCN1 has a growth inhibition of -1.49%. Compound Cc1c(C)n(C(=O)CSc2nccn2C)c2ccccc12 has a growth inhibition of -7.69%. Compound Cc1cccc2c1NC(C)CC2C (stereo unspecified) has a growth inhibition of 0.83%. For O=c1c2c3c(sc2n2cnnc2n1Cc1ccccc1)CN(Cc1ccccc1)CC3, the growth inhibition was 70.5% (active). With CCCSc1nnc(NC(=O)Nc2ccccc2)s1 the growth inhibition was 45.3%. Cc1nn(-c2ccccc2)c2c1C(c1ccc(F)cc1F)C(C#N)=C(N)O2 (stereo unspecified) showed a growth inhibition of 17%. In the case of COc1ccc(OC)c(C2C(C(=O)c3sc(C)nc3C)=C(O)C(=O)N2CCN2CCOCC2)c1 (stereo unspecified), the growth inhibition is reported as 5.82%. With COc1ccc(CN(C#N)c2nc(SC)nc(N(C)C)n2)cc1 the growth inhibition was 32.9%. Work on Oc1c(C=Nc2cccnc2)sc2ccccc12 yielded a growth inhibition of 9.67%. CCOc1ccc2nc(SCC(=O)Nc3ncccn3)[nH]c2c1 gave a growth inhibition of -4.07%. In the case of COC(=O)CNC(=O)c1c(C)cc(=O)oc1C, the growth inhibition is reported as 0.81%. For CCCN(CCC)c1nc2ccccc2nc1C(C#N)C(=O)OC(C)COC (stereo unspecified), the growth inhibition was 52.1% (active). Compound COc1cccc(-c2nc(N3CCN(Cc4ccccc4)CC3)c3ccccc3n2)c1O has a growth inhibition of 6.86%.

From PubChem BioAssay AID371 (SRMLSC, 2006)
